This note sets out measurements from PubChem BioAssay AID651704 (Broad Institute, 2012).

Where “and” joins values, the source holds several entries; their conditions need not be identical. Identical values can stand only once. Screen size: about 350,000 compounds; about 1,600 (0.46%) were called active. The sample holds actives, similar compounds and a random draw of the others, so the mix is not that of the screen.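 The calls were made as follows: active = every replicate reaching a set inhibition limit, whatever the replicate mean (cut at about 25% in these data); inconclusive = mean inhibition reaches that limit but some replicates miss it; inactive = the rest.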

Usually inhibition stands for the relative decrease from the control value, in per cent.

Sequence of Protein AF-9 (Homo sapiens) (P42568 whole entry, looked up): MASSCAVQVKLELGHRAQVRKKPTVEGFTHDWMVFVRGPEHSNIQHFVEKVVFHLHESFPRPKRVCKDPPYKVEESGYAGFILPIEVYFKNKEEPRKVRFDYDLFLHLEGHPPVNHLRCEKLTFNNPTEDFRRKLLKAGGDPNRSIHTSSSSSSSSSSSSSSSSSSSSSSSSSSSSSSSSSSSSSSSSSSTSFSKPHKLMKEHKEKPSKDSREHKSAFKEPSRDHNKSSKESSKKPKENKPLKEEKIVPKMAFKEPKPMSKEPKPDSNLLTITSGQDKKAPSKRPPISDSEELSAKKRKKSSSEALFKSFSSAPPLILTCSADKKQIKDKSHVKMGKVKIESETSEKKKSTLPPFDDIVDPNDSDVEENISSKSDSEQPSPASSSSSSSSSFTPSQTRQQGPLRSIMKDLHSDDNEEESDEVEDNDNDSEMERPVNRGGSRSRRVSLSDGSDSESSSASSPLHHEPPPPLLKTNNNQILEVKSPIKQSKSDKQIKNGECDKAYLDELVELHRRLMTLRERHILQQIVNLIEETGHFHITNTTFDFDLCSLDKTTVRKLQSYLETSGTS

This experiment addresses Protein AF-9 (Homo sapiens) (UniProt P42568). The experiment in a line: MLL-AF4/AF9 protein interaction blockers – biochemical, AlphaScreen, biotin-AF4 peptide, FLAG-AF9, single point, primary screen (AID 651704).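 Also: 0% = plate neutral control median and 100% = total signal loss.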 The settings on record: biotin-AF4 peptide binding to FLAG-AF9, at 10 µM, stronger effect = higher value. A general note: Bead proximity is the source of the signal in Alpha formats.
Regarding `C#CCOCCOCCOCCNc1nc(N2CCN(C(=O)[C@H](CCCN=C(N)N)n3cc(C(N)[C@@H](C)CC)nn3)CC2)nc(N2CCN(C(=O)[C@H](CO)n3cc([C@@H](N)C(C)C)nn3)CC2)n1` (stereo partly drawn), the inhibition is 29.3% (active).

Regarding `C/C=C/c1ccc([C@@H]2[C@H](CO)N(CC3CCCC3)C23CN(C(=O)CC2CC2)C3)cc1`, the inhibition was 5.28% (inactive).

For `Cc1cccc(OCC(O)CN2CCN(S(=O)(=O)c3ccc(C)cc3C)CC2)c1` (stereo not drawn), the inhibition was 35.7% (active).

Regarding `O=C(Nc1ccccc1)N1CC(=O)N2[C@@H](CO)[C@H](c3ccc(C#CC4CCCC4)cc3)[C@@H]2C1`, the inhibition is 7.61% (inactive).

On to `CC(C)(C)[S@](=O)N1Cc2cc(C(=O)N[C@@H]3CCN(Cc4ccccc4)C3)nc(-c3cccc(-c4ccncc4)c3)c2[C@@H]1CCO`, for which the inhibition was 4.53% (inactive).

For `Cc1noc(C)c1S(=O)(=O)N(C)C[C@@H]1OCCCC[C@H](C)Oc2ccc(NC(=O)NC(C)C)cc2C(=O)N([C@H](C)CO)C[C@@H]1C`, the inhibition is 1.67% (inactive).

Consider `Cc1cc(Nc2ccc(C(=O)N3CCCCC3)cc2)c2cccc(C)c2n1`, for which the inhibition is -1.38% (inactive).

With `Cc1ccc(S(=O)(=O)N2CCN(C(=O)N3CCOCC3)CC2)c(C)c1`, the inhibition is -6.49% (inactive).

Regarding `COCC#Cc1ccc([C@@H]2[C@H]3CN(C(=O)C4CCOCC4)CC(=O)N3[C@H]2CO)cc1`, the inhibition is -0.325% (inactive).

Take `COc1ccccc1-c1ccc([C@H]2[C@@H](CO)N(CC3CC3)C23CN(S(C)(=O)=O)C3)cc1`: the inhibition was 0.485% (inactive).

For the molecule `COc1cccc(C#Cc2ccc([C@@H]3[C@H](C#N)N[C@H]3CO)cc2)c1`, the inhibition was -2.01% (inactive).

`CC(C)CC#Cc1cnc2c(c1)C(=O)N([C@@H](C)CO)C[C@@H](C)[C@@H](CN(C)C(=O)c1cccnc1)O2`: the inhibition is -2.62% (inactive).

On to `CC(C)C[C@@H](COCc1ccc(Cl)cc1)N1CCN(C(=O)c2ccc(Cl)cc2Cl)CCC1=O`, for which the inhibition was 1.49% (inactive).

`O=C(Nc1ccccc1)C1CCN(C(=O)c2ccc(Br)cc2)CC1`: the inhibition is -2.26% (inactive).

Take `COc1ccc(C#Cc2ccc([C@H]3[C@H]4CN(C(=O)c5ccncc5)CC(=O)N4[C@H]3CO)cc2)cc1`: the inhibition was -4.11% (inactive).

For the molecule `O=C(CNC(=O)OCc1ccccc1)NC1CCCCNC1=O` (stereo not drawn), the inhibition was 48% (active).

Regarding `C[C@H](CO)N1C[C@H](C)[C@H](CN(C)C(=O)CCN(C)C)OCc2ccccc2-c2c(n(C)c3ccccc23)C1=O`, the inhibition is 2.11% (inactive).

Turning to `COC(=O)c1cc(S(=O)(=O)NCC2CCN(Cc3ccc(Cl)cc3)CC2)cn1C`, the inhibition was 5.58% (inactive).

Consider `CC(=O)c1c(N2CCN(c3ccc(F)cc3)CC2)nc(=S)n(-c2ccccc2)c1C`, for which the inhibition is 26.4% (active).

With `CCCCNC(=O)CN1C(=O)NC(Cc2ccccc2)(Cc2ccccc2)C1=O`, the inhibition is 51% (active).

For `COc1ccccc1NC(=O)N(C)C[C@@H]1Oc2ncc(C#CCC(C)C)cc2C(=O)N([C@@H](C)CO)C[C@@H]1C`, the inhibition is -1.7% (inactive).

In the case of `CN1C(=O)c2cc(NC(=O)c3ccno3)ccc2OC[C@H]2O[C@@H](CC(=O)NCC(F)(F)F)CC[C@@H]21`, the inhibition was -0.947% (inactive).

For `Cc1noc(C)c1COc1ccc(C(=O)NCCOc2ccccc2)cc1`, the inhibition is -1.51% (inactive).

Take `CN1C(=O)c2cc(NC(=O)C3CCCC3)ccc2OC[C@@H]2O[C@@H](CC(=O)NCCc3ccncc3)CC[C@@H]21`: the inhibition was 1.93% (inactive).

Consider `CCC(=O)N1[C@@H](CO)[C@@H](c2ccccc2)C12CN(C(=O)c1cnccn1)C2`, for which the inhibition is -4.68% (inactive).

On to `C[C@H]1CN([C@@H](C)CO)C(=O)Cc2cc(N(C)C)ccc2O[C@@H]1CN(C)Cc1ccc(-c2ccccc2)cc1`, for which the inhibition is 51.6% (active).

With `C/C(=N\NS(=O)(=O)c1ccc(Cl)cc1)c1ccc(NC(=O)c2ccco2)cc1`, the inhibition is 26.4% (active).

With `CC(=O)c1c(N2CCOCC2)nc(=S)n(-c2cc(C)ccc2C)c1C`, the inhibition is 11.8% (inactive).

With `CO[C@@H]1CN(C)C(=O)c2cc(NC(C)=O)ccc2OC[C@H](C)N(Cc2ccccn2)C[C@H]1C`, the inhibition is -0.12% (inactive).

In the case of `CO[C@H]1CN(C)C(=O)c2ccc(NC(=O)C3CC3)cc2OC[C@@H](C)N(Cc2ccc(F)cc2)C[C@@H]1C`, the inhibition was 2.37% (inactive).

For `CO[C@@H]1CC[C@@H]2CCOc3ccc(C#N)cc3C(=O)N(C)C[C@@H](C)C(=O)N(C)C[C@@H]1O2`, the inhibition was 3.45% (inactive).

Regarding `Cc1cc2oc3ccc(NCCC4CCCN4C)cc3c(=O)c2cc1C` (stereo not drawn), the inhibition is 27.8% (active).

For `C[C@H]1CN([C@@H](C)CO)C(=O)c2c(c3ccccc3n2C)-c2ccccc2CO[C@H]1CN(C)Cc1ccc2c(c1)OCO2`, the inhibition is 1.72% (inactive).

As to `CCCNC(=O)C[C@H]1C[C@H]2c3cc(NC(=O)NC4CCCCC4)ccc3O[C@H]2[C@H](CO)O1`, the inhibition was 5.96% (inactive).

In the case of `O=C(NCCc1ccc(C(F)(F)F)cc1)c1ccc2c(c1)OCO2`, the inhibition was -0.679% (inactive).

As for `O=C(C1CCCC1)N1CC(=O)N2[C@H](C1)[C@@H](c1ccc(-c3cccnc3)cc1)[C@@H]2CO`, the inhibition is -2.09% (inactive).

For the molecule `COc1ccccc1-c1cnc2c(c1)C(=O)N([C@H](C)CO)C[C@H](C)[C@@H](CN(C)CC1CCOCC1)O2`, the inhibition was -1.31% (inactive).

Turning to `COc1ccc(N2CCN(C3CCCCC3NS(=O)(=O)c3ccccc3)CC2)cc1` (stereo not drawn), the inhibition was 36.3% (active).

On to `Cn1cnc(S(=O)(=O)NC[C@@H]2CC[C@@H]3[C@@H](CN3Cc3nccs3)O2)c1`, for which the inhibition is -5.79% (inactive).

As for `C[C@@H]1CCCCO[C@H](CN(C)C(=O)Nc2ccc(C(F)(F)F)cc2)[C@@H](C)CN([C@@H](C)CO)C(=O)c2cc(NS(=O)(=O)c3cccs3)ccc2O1`, the inhibition was 2.48% (inactive).

Consider `N#Cc1ccc(-c2ccc(C3[C@@H]4CN(S(=O)(=O)c5ccccc5F)C[C@H]3N4)cc2)cc1` (stereo partly drawn), for which the inhibition is -2.55% (inactive) and -2.34% (inactive).

Consider `O=C(c1ccc(F)cc1)n1cc(C(=S)N2CCOCC2)c2ccccc21`, for which the inhibition was 9.22% (inactive).

For `O=C(Nc1nnc(SCc2ccccc2Cl)s1)c1cccc([N+](=O)[O-])c1`, the inhibition was 48% (active).

With `CC(C)CC#Cc1ccc2c(c1)O[C@@H](CN(C)C(=O)Nc1ccccc1F)[C@@H](C)CN([C@@H](C)CO)S2(=O)=O`, the inhibition is 1.25% (inactive).

As to `C/C(=N/NS(=O)(=O)c1ccccc1)c1ccc(NC(=O)C(F)(F)F)cc1`, the inhibition is 1.28% (inactive).

Take `C[C@@H]1CCCCO[C@H](CN(C)C(=O)C2CCCCC2)[C@@H](C)CN([C@@H](C)CO)C(=O)c2cc(NC(=O)Nc3ccccc3)ccc2O1`: the inhibition is 5.54% (inactive).

As for `O=C(NCc1ccccc1)C1CCCN(c2nc3ccsc3c(=O)s2)C1` (stereo not drawn), the inhibition was -3.41% (inactive).

As for `Cc1ccc(S(=O)(=O)N2C[C@@H](O)COC[C@@H]3O[C@H](CC(=O)NCc4ccc(Cl)c(Cl)c4)CC[C@H]32)cc1`, the inhibition was 0.126% (inactive).

Take `COc1cc(CN2CC3(CN(S(=O)(=O)c4cn(C)cn4)C3)c3c(n(C)c4cc(OC)ccc34)[C@H]2CO)cc(OC)c1`: the inhibition is 12.6% (inactive).

As for `Cc1cc2oc(=O)cc(CN3CCN(Cc4ccccc4)CC3)c2cc1C`, the inhibition was 2.48% (inactive).

On to `CO[C@@H]1CN(C)C(=O)c2ccc(NC(C)=O)cc2OC[C@@H](C)N(Cc2ccc(-c3ccccn3)cc2)C[C@H]1C`, for which the inhibition is 2.32% (inactive).

For the molecule `CN1CCC(CN)(N2CCN(c3ccccc3)CC2)CC1`, the inhibition is 33.8% (active).

For the molecule `C#CCOCCOCCOCCNc1nc(N2CCN(C(=O)[C@H](CCC(=O)O)n3cc(C(N)CO)nn3)CC2)nc(N2CCN(C(=O)[C@H](Cc3ccc(O)cc3)n3cc(C(N)[C@H](C)CC)nn3)CC2)n1` (stereo partly drawn), the inhibition is 2.1% (inactive).

`COc1ccc(CNC(=O)C[C@@H]2CC[C@H](NC(=O)c3cccc(F)c3)[C@H](CO)O2)cc1`: the inhibition is 0.518% (inactive).

With `O=C(N[C@H]1CC[C@H](CCn2cc(C3(O)CCCC3)nn2)O[C@H]1CO)C1CC1`, the inhibition is -0.223% (inactive).

Take `CO[C@@H]1CN(C)C(=O)c2ccc(NS(C)(=O)=O)cc2OC[C@H](C)NC[C@H]1C`: the inhibition is -2.11% (inactive).

As for `COc1ccc(-n2nnnc2SCC(=O)c2ccc(OC)c(OC)c2)cc1`, the inhibition is -42.4% (inactive).

On to `Cc1ccc2c(c1)C1CN(C)CCC1N2S(=O)(=O)c1cccc(F)c1` (stereo not drawn), for which the inhibition is 4.04% (inactive).

Consider `Cc1cc(N=Nc2ccc3ccccc3c2)ccc1O`, for which the inhibition was 35.1% (active).

Turning to `COc1ccccc1NC(=O)N1CC(=O)N2[C@H](CO)[C@@H](c3ccc(C#Cc4ccc(F)cc4)cc3)[C@H]2C1`, the inhibition was 2.6% (inactive).

Consider `C[C@@H]1CN([C@H](C)CO)C(=O)c2cc(-c3ccc(F)cc3)cnc2O[C@@H]1CN(C)Cc1ccc(C(=O)O)cc1`, for which the inhibition was -1.88% (inactive).

As to `COc1ccc(NS(=O)(=O)c2cc(NC(=O)C3CCCCC3)ccc2N2CCOCC2)cc1`, the inhibition was 1.75% (inactive).

`CCCN1[C@@H]2c3ccc(-c4ccccc4)c(=O)n3C[C@@H]2[C@@H](CO)[C@@H]1C(=O)N(C)C`: the inhibition was -2.05% (inactive).

Regarding `C=Cn1cc[n+](CC(=O)c2ccc(OC)c(OC)c2)c1`, the inhibition is 28.8% (active).

`O=C(C[C@@H]1C=C[C@H](NC(=O)Nc2ccccc2F)[C@@H](CO)O1)NCc1ccccc1`: the inhibition is -2.34% (inactive).

As to `O=C(C[C@@H]1CC[C@H](NC(=O)c2ccncc2)[C@@H](CO)O1)Nc1ccc(-c2ccccc2)cc1`, the inhibition is -2.25% (inactive).

Turning to `COc1ccccc1NC(=O)Nc1nc(CC(=O)Nc2ccccc2F)cs1`, the inhibition is 0.499% (inactive).

As to `Cc1ccc2cc(C)c(N3CCN(c4ccc(F)cc4)CC3)nc2c1`, the inhibition was -1.83% (inactive).

On to `C[C@H]1CN([C@@H](C)CO)C(=O)c2c(c3ccccc3n2C)-c2ccccc2CO[C@@H]1CN(C)Cc1ccc2c(c1)OCCN2C`, for which the inhibition is 34.3% (active).

Turning to `C[C@@H]1CN([C@@H](C)CO)C(=O)c2cc(-c3ccc(F)cc3)cnc2O[C@@H]1CN(C)Cc1ccc(C(=O)O)cc1`, the inhibition was -2.45% (inactive).

Turning to `CC(C)C[C@@H](CO)N1CCN(Cc2ccc(O)cc2)CCC1=O`, the inhibition was -1.96% (inactive).

For the molecule `COCCNC(=O)C1CCN(C(=O)C2CC(=O)N(c3ccc(C)cc3)C2)CC1` (stereo not drawn), the inhibition is 50.4% (active).

For `C[C@H]1CN([C@@H](C)CO)C(=O)c2cc(-c3ccc(C#N)cc3)cnc2O[C@@H]1CN(C)Cc1ccncc1`, the inhibition is -0.44% (inactive).
